This passage reports Potency results from PubChem BioAssay (Tox21).

Where “and” joins values, the source holds several entries; their conditions need not be identical. Equal values may be shown once. Results filed as inconclusive are left out. The source holds several records for some structures; these can differ, active in one and inactive in another. Calls of active or inactive are those of the source. Unless noted, the call rests on the fitted dose curve.

Test [1] can be described thus: Nuclear factor erythroid 2-related factor 2/antioxidant responsive element (Nrf2/ARE) small molecule agonists: qHTS cell viability counter screen in human keratinocytes (AID 1919968; active means well fitted curve in the direction sought with a large enough effect in the repeat runs; an effect the other way counts as inactive or inconclusive; further: nearly all actives have a fitted effect of over 55% in size). In short, it runs like this: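 CellTiter-Fluor fluorescence, read 1 h after reagent, gave viability in the same wells as the ARE-luciferase assay. KeratinoSens cells (1,500/well) had 23 h compound exposure at 37 C/5% CO2 following 5 h plating.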

A short description of test [2]: Nuclear factor erythroid 2-related factor 2/antioxidant responsive element (Nrf2/ARE) small molecule agonists: luciferase reporter gene qHTS assay in human keratinocytes (AID 1919969). Further: nearly all actives have a fitted effect of over 35% in size.
The target of test [3] is Gonadotropin-releasing hormone receptor (Homo sapiens) (UniProt P30968). The experiment in a line: Human gonadotropin-releasing hormone receptor (GnRHR) small molecule agonists, calcium flux assay in GnRHR-HEK293 cells (AID 1920063). Further: nearly all actives have a fitted effect of over 35% in size. In short, it runs like this: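 Agonist mode: compounds at 15 concentrations, in triplicate, went onto calcium dye-loaded GnRHR-HEK293 cells. Intracellular calcium was then followed as 480/540 nm fluorescence at 1 s intervals over 3 min.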
Gonadotropin-releasing hormone receptor (Homo sapiens), sequence (P30968 whole entry, looked up): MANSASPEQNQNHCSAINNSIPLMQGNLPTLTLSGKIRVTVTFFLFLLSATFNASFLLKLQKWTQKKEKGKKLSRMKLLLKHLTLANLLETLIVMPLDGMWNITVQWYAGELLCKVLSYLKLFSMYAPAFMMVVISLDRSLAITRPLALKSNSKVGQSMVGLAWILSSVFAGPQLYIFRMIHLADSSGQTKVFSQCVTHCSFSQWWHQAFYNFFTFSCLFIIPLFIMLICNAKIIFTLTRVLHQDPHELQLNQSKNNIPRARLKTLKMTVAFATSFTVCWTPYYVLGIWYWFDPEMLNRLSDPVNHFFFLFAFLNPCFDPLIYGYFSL
(In general: Calcium flux is commonly read through the fluorescence of an indicator in the cells.)

Test [4] addresses KiSS-1 receptor (Homo sapiens) (UniProt Q969F8). The experiment in a line: Human kisspeptin (KISS1R) small molecule agonists, calcium flux assay in KISS1R-HEK293 cells (AID 1920064; active means well fitted curve in the direction sought with a large enough effect in the repeat runs; an effect the other way counts as inactive or inconclusive). In short, it runs like this:
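Agonist mode: intracellular calcium rise tracked at 1 s intervals over 3 min (480/540 nm) immediately after compound addition to dye-loaded KISS1R-HEK293 stable cells. Each compound tested at 15 concentrations in triplicate.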

Test [5] is described as follows: G protein-coupled receptor (GPCR) small molecule agonists, calcium flux assay: HEK293 wild type cell line counter screen (AID 1920065). In short, it runs like this:
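Calcium flux counter screen: compound added in agonist mode at 15 concentrations in triplicate to dye-loaded parental HEK293 cells. Fluorescence (480/540) read kinetically for 3 min; ATP served as positive control.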

Test [6] is described as follows: p53 small molecule agonists, cell-based qHTS assay with human liver microsomes: qHTS cell viability counter screen (AID 1963579). Further: nearly all actives have a fitted effect of over 45% in size. In short, it runs like this: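 p53RE-bla cells (4,000/well) were pre-incubated 5 h at 37 C, then given compounds in DMSO plus human liver microsomes (0.5 mg/mL final) and NADPH (0.5 mg/mL final) for 16 h at 37 C. Viability was read by CellTiter-Glo luminescence.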
In general terms: qHTS replaces the single test concentration by a dilution series.

A short description of test [7]: p53 small molecule agonists, cell-based qHTS assay with rat liver microsomes: qHTS cell viability counter screen (AID 1963580). Further: nearly all actives have a fitted effect of over 45% in size. An outline of the steps: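 Rat liver microsome (0.5 mg/mL final) and NADPH (0.5 mg/mL final) co-incubation with compounds for 16 h at 37 C on HCT-116 p53RE-bla cells; cytotoxicity taken from intracellular ATP luminescence.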
The nature of test [8]: p53 small molecule agonists, cell-based qHTS assay: qHTS cell viability counter screen (AID 1963581). Further: nearly all actives have a fitted effect of over 45% in size. In short, it runs like this: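 Counter screen read by CellTiter-Glo luminescence (ATP content, 30 min at room temperature), run in the same wells as the beta-lactamase reporter read. HCT-116 p53RE-bla cells saw compounds for 16 h at 37 C.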
Test [9] deals with 5-hydroxytryptamine receptor 2A (Homo sapiens) (UniProt P28223). The experiment in a line: 5-hydroxytryptamine receptor 2A (HTR2A) small molecule antagonists, cell-based qHTS assay (AID 1963586). Further: nearly all actives have a fitted effect of over 45% in size. In short, it runs like this:
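CHO cells stably expressing human HTR2A were plated for 18 h at 37 C, then loaded with calcium dye for 1 h. Compounds were preincubated 5 min at room temperature before DOI (4 nM solution) was added. Kinetic fluorescence was read for 3 min.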

Test [10] has the same target. The test is described as follows: 5-hydroxytryptamine receptor 2A (HTR2A) small molecule agonists, cell-based qHTS assay (AID 1963587). Further: nearly all actives have a fitted effect of over 30% in size. Further: potency means the concentration at half of the fitted maximal effect. An outline of the steps:
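Kinetic calcium-flux fluorescence (2 min, 1 sec intervals) after compound addition in agonist mode. HTR2A-CHO cells were cultured 18 h, then dye-loaded 1 h at 37 C.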

Test [11] addresses Muscarinic acetylcholine receptor M1 (Homo sapiens) (UniProt P11229). The test is described as follows: Cholinergic receptor muscarinic 1 (CHRM1) small molecule antagonists, cell-based qHTS assay (AID 1963588). Further: nearly all actives have a fitted effect of over 40% in size. Further: potency means the concentration at half of the fitted maximal effect. An outline of the steps:
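Compounds were tested at 15 concentrations in three independent runs. Dye-loaded CHRM1-CHO cells were exposed 5 min at room temperature before stimulation by acetylcholine added at 50nM. Intracellular calcium was read kinetically on FDSS for 3 min.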

The target is the same in test [12]. The test is described as follows: Cholinergic receptor muscarinic 1 (CHRM1) small molecule agonists, cell-based qHTS assay (AID 1963589). Further: nearly all actives have a fitted effect of over 35% in size. An outline of the steps:
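Agonist-mode calcium-flux screen: compounds at 15 concentrations, three independent runs, were pin-transferred onto dye-loaded human CHRM1-CHO cells. Fluorescence was then recorded kinetically every second over minutes.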

A short description of test [13]: cAMP Responsive Elements (CRE) small molecule antagonists, cell-based qHTS assay (AID 1963591; active means well fitted inhibition curve with a large enough effect in the signal ratio in the repeat runs, not every such curve was filed as active; the % refers to the signal ratio). An outline of the steps: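 Antagonist mode: compounds are added alongside the adenylyl cyclase activator NKH477 (0.25 uM final) to CRE-bla HEK293T cells for 3 h. LiveBLAzer FRET substrate, 2 h at room temperature, reports bla expression.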
Test [14] has as its target Beta-2 adrenergic receptor (Homo sapiens) (UniProt P07550). The test is described as follows: Adrenergic beta2 receptor (ADRB2) small molecule antagonists, cell-based qHTS assay (AID 1963592). Further: series mostly up to about 92 µM; nearly all actives have a fitted effect of over 50% in size. In short, it runs like this:
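Assay format: CHO-ADRB2 cells, 18-20hr seeding at 37C/5% CO2, then compound plus 1nM isoproterenol agonist mix for 0.5hr RT. Homogeneous time-resolved fluorescence cAMP detection after 1hr, expressed as 665/615 nm ratio.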

The target is the same in test [15]. The test is described as follows: Adrenergic beta2 receptor (ADRB2) small molecule agonists, cell-based qHTS assay (AID 1963593).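 Further: CHO cells stably overexpressing human ADRB2.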 In short, it runs like this:
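CHO cells stably over-expressing ADRB2 were plated overnight at 37C, then dosed with compounds plus a stimulation mix containing 100uM IBMX and 25uM Ro-20-1724 for 0.5hr at room temperature. cAMP was measured by HTRF competition, 1hr.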

Test [16] addresses D(2) dopamine receptor (Homo sapiens) (UniProt P14416). The test is described as follows: Dopamine D2 receptor (DRD2) small molecule agonists, cell-based qHTS assay (AID 1963594). Further: nearly all actives have a fitted effect of over 35% in size. An outline of the steps: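 cAMP accumulation in DRD2-HEK293 cells measured by HTRF after 1 h detection; compounds added 10 min before NKH477 (200nM […]) forskolin-analogue stimulation, 30 min at room temperature, with Ro20-1724 present at 0.1 mM final.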

For test [17] the target is unchanged. The test is described as follows: Dopamine D2 receptor (DRD2) small molecule antagonists, cell-based qHTS assay (AID 1963595; active means well fitted inhibition curve with a large enough effect in the signal ratio in the repeat runs, with a control signal flat; the % refers to the signal ratio). An outline of the steps:
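DRD2-HEK293; 0.1 mM Ro20-1724; cpd 10 min RT; NKH477 200 nM + quinpirole 12 nM, 30 min RT; HTRF cAMP (cAMP-d2/anti-cAMP cryptate), 665/620 nm ratio after 1 h.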

Test [18] in a line: cAMP Responsive Elements (CRE) small molecule agonists, cell-based qHTS assay (AID 1963590). An outline of the steps: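 Agonist mode: compound added to CRE-bla HEK 293T cells (2,000/well, 18 h after plating) for 3 h at 37 C/5% CO2. Reporter activity detected via FRET beta-lactamase substrate, 2 h room-temperature loading.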
The nature of test [19]: p53 small molecule agonists, cell-based qHTS assay (AID 1963582; active means well fitted activation curve with a large enough effect in the signal ratio in the repeat runs, not every such curve was filed as active; the % refers to the signal ratio). In short, it runs like this:
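Read-out is beta-lactamase FRET fluorescence after 2 h at room temperature with LiveBLAzer B/G substrate. p53 response element-bla cells were treated 16 h at 37 C with compounds in DMSO, added 5 h after seeding.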

D(2) dopamine receptor (Homo sapiens), sequence (P14416 whole entry, looked up): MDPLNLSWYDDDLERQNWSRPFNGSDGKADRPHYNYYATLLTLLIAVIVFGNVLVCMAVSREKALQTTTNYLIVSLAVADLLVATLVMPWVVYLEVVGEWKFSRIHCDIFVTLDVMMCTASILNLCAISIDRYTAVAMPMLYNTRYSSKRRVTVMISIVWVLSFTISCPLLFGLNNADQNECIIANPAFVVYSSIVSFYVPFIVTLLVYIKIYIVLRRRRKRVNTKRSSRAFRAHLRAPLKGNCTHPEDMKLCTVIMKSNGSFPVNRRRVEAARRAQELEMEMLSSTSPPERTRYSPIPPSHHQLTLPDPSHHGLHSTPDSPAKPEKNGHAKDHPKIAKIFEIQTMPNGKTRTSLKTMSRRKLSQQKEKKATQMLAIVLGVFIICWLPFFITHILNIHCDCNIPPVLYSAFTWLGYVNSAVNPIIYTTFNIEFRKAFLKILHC
5-hydroxytryptamine receptor 2A (Homo sapiens), sequence (P28223 whole entry, looked up): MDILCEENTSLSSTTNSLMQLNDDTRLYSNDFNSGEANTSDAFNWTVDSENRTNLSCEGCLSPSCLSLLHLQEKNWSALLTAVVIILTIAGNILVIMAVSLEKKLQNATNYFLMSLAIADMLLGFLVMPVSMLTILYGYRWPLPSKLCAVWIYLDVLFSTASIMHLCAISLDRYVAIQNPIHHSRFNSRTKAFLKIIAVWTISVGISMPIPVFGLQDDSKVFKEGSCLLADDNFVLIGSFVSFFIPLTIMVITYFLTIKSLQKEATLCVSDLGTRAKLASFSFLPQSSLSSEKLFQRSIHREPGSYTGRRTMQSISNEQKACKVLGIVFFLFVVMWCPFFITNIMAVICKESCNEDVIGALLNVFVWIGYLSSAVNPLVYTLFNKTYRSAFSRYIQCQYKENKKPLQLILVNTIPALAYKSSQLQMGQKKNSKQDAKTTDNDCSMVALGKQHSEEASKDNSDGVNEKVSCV
KiSS-1 receptor (Homo sapiens), sequence (Q969F8 whole entry, looked up): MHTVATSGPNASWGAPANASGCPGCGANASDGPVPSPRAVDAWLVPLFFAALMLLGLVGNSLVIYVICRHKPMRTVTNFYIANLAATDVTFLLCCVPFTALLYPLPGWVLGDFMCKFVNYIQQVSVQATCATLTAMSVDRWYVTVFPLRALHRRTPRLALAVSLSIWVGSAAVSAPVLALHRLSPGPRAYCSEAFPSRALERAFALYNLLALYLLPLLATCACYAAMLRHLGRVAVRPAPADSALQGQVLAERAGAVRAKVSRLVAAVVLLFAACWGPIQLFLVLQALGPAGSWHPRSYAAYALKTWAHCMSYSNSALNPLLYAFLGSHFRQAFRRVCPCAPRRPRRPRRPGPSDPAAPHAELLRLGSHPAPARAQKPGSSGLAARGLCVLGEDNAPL
Muscarinic acetylcholine receptor M1 (Homo sapiens), sequence (P11229 whole entry, looked up): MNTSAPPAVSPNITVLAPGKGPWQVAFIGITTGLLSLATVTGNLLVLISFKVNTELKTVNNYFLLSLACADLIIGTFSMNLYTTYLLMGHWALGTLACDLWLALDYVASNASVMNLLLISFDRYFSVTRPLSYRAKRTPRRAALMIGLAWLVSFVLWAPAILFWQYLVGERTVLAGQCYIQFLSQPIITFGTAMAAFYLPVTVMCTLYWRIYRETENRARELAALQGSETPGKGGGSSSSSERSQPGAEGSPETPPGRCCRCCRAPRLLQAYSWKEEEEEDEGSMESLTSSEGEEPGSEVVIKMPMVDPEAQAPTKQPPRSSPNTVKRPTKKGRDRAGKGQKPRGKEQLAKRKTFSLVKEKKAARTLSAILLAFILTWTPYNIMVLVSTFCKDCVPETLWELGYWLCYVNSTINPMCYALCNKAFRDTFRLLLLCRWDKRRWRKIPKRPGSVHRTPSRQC
Beta-2 adrenergic receptor (Homo sapiens), sequence (P07550 whole entry, looked up): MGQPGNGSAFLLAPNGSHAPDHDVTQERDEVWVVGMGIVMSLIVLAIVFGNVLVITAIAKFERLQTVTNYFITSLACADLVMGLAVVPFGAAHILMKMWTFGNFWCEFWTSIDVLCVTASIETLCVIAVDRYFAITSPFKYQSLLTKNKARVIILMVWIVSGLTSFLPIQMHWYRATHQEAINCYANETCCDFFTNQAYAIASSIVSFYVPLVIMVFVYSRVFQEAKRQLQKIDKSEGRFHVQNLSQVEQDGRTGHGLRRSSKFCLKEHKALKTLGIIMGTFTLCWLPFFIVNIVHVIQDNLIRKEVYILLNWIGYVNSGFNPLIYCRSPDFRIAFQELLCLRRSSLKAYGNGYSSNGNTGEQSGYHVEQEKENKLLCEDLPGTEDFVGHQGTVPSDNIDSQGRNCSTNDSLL

Regarding `COc1cc(O)c(C(=O)c2ccccc2)cc1S(=O)(=O)O`, the Potency entry in test [1], in test [2], in test [3], in [4], in test [5] and in [6] was “inactive” throughout. Moreover, the Potency entry in [7], in [8], in test [9], in test [10], in test [11] and in test [12] was “inactive” throughout. In addition, the Potency entry in [13], in test [14], in [15], in test [16] and in [17] was “inactive” in each case.

With `CC(C)[C@@H]1CC[C@@H](C)C[C@H]1O`, the Potency result in test [1], in test [2], in [3], in [4], in [5] and in [6] was “inactive” in each case. For the same molecule, the Potency entry in test [7], in [8], in test [9], in [10], in [11] and in test [12] was “inactive” each time. For the same molecule, the Potency entry in [13], in test [14], in test [15], in test [16] and in [17] was “inactive” each time.

Regarding `CC(=O)/C=C/C1=C(C)CCCC1(C)C`, the Potency result in [1], in test [2], in [3], in [4], in [5] and in test [6] was “inactive” throughout. For the same molecule, the Potency entry in [7], in test [8], in test [9], in [10], in test [11] and in test [12] was “inactive” in each case. Besides, the Potency result in test [18], in test [13], in test [14], in [15], in test [16] and in test [17] was “inactive” in each case.

As for `NC1CCCCC1`, the Potency entry in test [1], in [2], in test [3], in [4], in test [5] and in [6] was “inactive” throughout. Moreover, the Potency result in [7], in test [8], in test [9], in test [18], in [13] and in test [14] was “inactive” throughout. In addition, the Potency entry in [15], in test [16] and in test [17] was “inactive” in each case. For the same molecule, the Potency in test [10] is 1.96 µM (active) and inactive; in [11] it was “inactive and 4.7 nM (active)”.

In the case of `Cc1ncc([N+](=O)[O-])n1CCO`, the Potency result in test [1], in [2], in [3], in [4], in [5] and in test [7] was “inactive” throughout. Further, the Potency result in [8], in test [19], in test [13], in [14], in test [15] and in test [17] was “inactive” each time.

On to `O=C(O)C(=O)O`, for which the Potency result in test [1], in test [2], in [3], in test [4], in [5] and in test [6] was “inactive” throughout. For the same molecule, the Potency result in test [7], in [9], in [10], in [11], in test [12] and in [18] was “inactive” in each case. Besides, the Potency result in test [13], in test [14] and in [16] was “inactive” in each case.

Regarding `Cc1ccc(S(=O)(=O)NC(=O)NN2CCCCCC2)cc1`, the Potency entry in test [1], in test [2], in [3], in [4], in test [5] and in test [6] was “inactive” each time. Also, the Potency entry in test [7], in test [8], in [18], in test [14], in test [15] and in [16] was “inactive” throughout. Further, the Potency result in [17] is “inactive”.

For `CCCOCC(C)O` (stereo unspecified), the Potency result in [1], in [2], in test [3], in test [4], in test [5] and in test [6] was “inactive” in each case. Further, the Potency entry in [8], in test [9], in test [10], in [11], in test [12] and in test [18] was “inactive” each time. For the same molecule, the Potency entry in [13], in test [14], in [15], in test [16] and in test [17] was “inactive” in each case.
